Measured values taken from the supplement of paper PMC11732987, “Enantioselective OTUD7B fragment discovery through chemoproteomics screening and high-throughput optimisation” (Communications Chemistry, 2025).

Assays:
Test in all cases: log2 ratio of Biotin-Ahx-Ub-VS probe labelling (compound/DMSO); higher = less target engagement, active = hit call of the paper (q ≤ 0.05, log2 ratio ≤ -1)
Conditions in all cases: treatment time: 3 h
[1] = compound: CCC1N(CCc2sccc12)C(=O)CCl
How it was run: (§1)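 For activity-based profiling, 495 µg portions of HEK293T lysate in Tris/CHAPS/IGEPAL buffer with protease inhibitors were treated in triplicate with compound at 50 or 200 µM or with DMSO for 3 h. A 1 h incubation with Biotin-Ahx-Ub-VS (0.5 µM final) followed, then NeutrAvidin enrichment, LysC and trypsin digestion and diaPASEF LC-MS/MS. The compound/DMSO base-two log ratios were averaged from median-normalised label-free quantities using an unpaired t-test. Proteins needed at least 2 unique peptides to be included.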

[2] = compound: CN1c2ccccc2C(CS1(=O)=O)NC(=O)CCl
How it was run: as §1

[3] = compound: Cl.ClCC(=O)N1CCc2ncncc2C1
How it was run: as §1

[4] = compound: Cl.Cn1ncc2C(CCCc12)NC(=O)CCl
How it was run: as §1

[5] = compound: ClCC(=O)NC1CCOc2ccccc12
How it was run: as §1

[6] = compound: ClCC(=O)NC1CCCc2ccccc12
How it was run: (§2)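 In triplicate, 495 µg portions of HEK293T lysate in Tris/CHAPS/IGEPAL buffer with protease inhibitors received compound across a concentration series or vehicle for 3 h, followed by 1 h with 0.5 µM final Biotin-Ahx-Ub-VS. After NeutrAvidin enrichment and LysC/trypsin digestion, the labelled deubiquitinases were measured by diaPASEF LC-MS/MS and quantified label-free in Spectronaut with global-median normalisation. Each value is an average compound-to-vehicle ratio from an unpaired t-test, expressed as log2 and restricted to proteins having two or more unique peptides.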

[7] = compound: ClCC(=O)N[C@@H]1CCCc2ccccc12
How it was run: as §2

[8] = compound: ClCC(=O)N[C@H]1CCCc2ccccc12
How it was run: as §2

[9] = compound: CCC1N(CCc2cc(OC)c(Cl)cc12)C(=O)CCl
How it was run: as §1

[10] = compound: CCCC1N(CCc2cc(OC)c(OC)cc12)C(=O)CCl
How it was run: as §1

[11] = compound: CN(Cc1cccc(Br)c1)C(=O)CCl
How it was run: as §1

[12] = compound: CN(Cc1cccc(OCc2ccccc2C)c1)C(=O)CCl
How it was run: as §1

[13] = compound: CN(Cc1ccccc1)C(=O)CCl
How it was run: as §1

[14] = compound: COc1ccc(CN(C)C(=O)CCl)cc1
How it was run: as §1

[15] = compound: COc1cccc(CN(CCCc2ccccc2)C(=O)CCl)c1
How it was run: as §1

[16] = compound: ClCC(=O)N1CCc2cc(Cl)c(Cl)cc2C1
How it was run: as §1

[17] = compound: ClCC(=O)N1CCc2nc(ncc2C1)-c1ccccc1
How it was run: as §1

[18] = compound: ClCC(=O)N1CCc2nocc2C1
How it was run: as §1

[19] = compound: ClCC(=O)N1CCc2scc(Br)c2C1
How it was run: as §1

[20] = compound: ClCC(=O)NC(C1CCCC1)c1cccs1
How it was run: as §1

Measured: log2 ratio of Biotin-Ahx-Ub-VS probe labelling

USP22 (UniProt Q9UPT9)
Sequence of UniProt Q9UPT9 (Q9UPT9 whole entry): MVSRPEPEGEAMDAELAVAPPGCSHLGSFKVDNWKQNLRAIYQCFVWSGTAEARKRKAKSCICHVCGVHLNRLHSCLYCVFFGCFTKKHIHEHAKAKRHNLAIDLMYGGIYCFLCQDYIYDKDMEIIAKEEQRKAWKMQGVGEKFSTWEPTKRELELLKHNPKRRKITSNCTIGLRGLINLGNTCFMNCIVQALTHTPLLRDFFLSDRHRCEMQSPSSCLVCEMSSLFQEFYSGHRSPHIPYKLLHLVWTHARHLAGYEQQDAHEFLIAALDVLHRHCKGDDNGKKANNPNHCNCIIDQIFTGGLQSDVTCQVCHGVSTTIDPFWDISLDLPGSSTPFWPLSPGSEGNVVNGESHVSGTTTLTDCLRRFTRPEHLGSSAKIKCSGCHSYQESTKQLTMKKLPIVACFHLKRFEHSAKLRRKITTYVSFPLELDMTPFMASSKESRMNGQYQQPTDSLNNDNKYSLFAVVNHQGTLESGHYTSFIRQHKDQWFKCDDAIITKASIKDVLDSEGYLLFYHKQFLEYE
inactive: [1]; compound concentration: 50uM -0.0676 | [1]; compound concentration: 200uM -0.0769 | [2]; compound concentration: 50uM -0.0879 | [2]; compound concentration: 200uM -0.227 | [3]; compound concentration: 50uM 0.165 | [3]; compound concentration: 200uM -0.284 | [4]; compound concentration: 50uM 0.167 | [4]; compound concentration: 200uM -0.0888 | [5]; compound concentration: 50uM 0.0839 | [5]; compound concentration: 200uM -0.0221 | [6]; compound concentration: 0.78uM -0.256 | [6]; compound concentration: 1.56uM -0.271 | [6]; compound concentration: 3.13uM -0.269 | [6]; compound concentration: 6.25uM -0.318 | [6]; compound concentration: 12.5uM -0.0891 | [6]; compound concentration: 25uM -0.169 | [6]; compound concentration: 50uM -0.192 | [6]; compound concentration: 100uM -0.263 | [6]; compound concentration: 200uM -0.376 | [7]; compound concentration: 0.78uM -0.254 | [7]; compound concentration: 1.56uM -0.18 | [7]; compound concentration: 3.13uM -0.341 | [7]; compound concentration: 6.25uM -0.0166 | [7]; compound concentration: 12.5uM -0.101 | [7]; compound concentration: 25uM -0.166 | [7]; compound concentration: 50uM -0.259 | [7]; compound concentration: 100uM -0.0453 | [7]; compound concentration: 200uM -0.238 | [8]; compound concentration: 0.78uM -0.107 | [8]; compound concentration: 1.56uM -0.258 | [8]; compound concentration: 3.13uM -0.171 | [8]; compound concentration: 6.25uM -0.0996 | [8]; compound concentration: 12.5uM -0.17 | [8]; compound concentration: 25uM -0.0497 | [8]; compound concentration: 50uM -0.0246 | [8]; compound concentration: 100uM -0.0113 | [8]; compound concentration: 200uM -0.194 | [9]; compound concentration: 50uM -0.141 | [9]; compound concentration: 200uM -0.349 | [10]; compound concentration: 50uM -0.229 | [10]; compound concentration: 200uM -0.475 | [11]; compound concentration: 50uM -0.105 | [11]; compound concentration: 200uM 0.476 | [12]; compound concentration: 50uM -0.278 | [12]; compound concentration: 200uM -0.429 | [13]; compound concentration: 50uM -0.208 | [13]; compound concentration: 200uM -0.176 | [14]; compound concentration: 50uM -0.0376 | [14]; compound concentration: 200uM -0.15 | [15]; compound concentration: 50uM -0.102 | [15]; compound concentration: 200uM -0.225 | [16]; compound concentration: 50uM -0.0223 | [16]; compound concentration: 200uM -0.226 | [17]; compound concentration: 50uM -0.0429 | [17]; compound concentration: 200uM -0.339 | [18]; compound concentration: 50uM 0.0391 | [18]; compound concentration: 200uM -0.233 | [19]; compound concentration: 50uM -0.0943 | [19]; compound concentration: 200uM -0.362 | [20]; compound concentration: 50uM -0.0796 | [20]; compound concentration: 200uM -0.154

USP12 (UniProt O75317)
Sequence of UniProt O75317 (O75317 whole entry): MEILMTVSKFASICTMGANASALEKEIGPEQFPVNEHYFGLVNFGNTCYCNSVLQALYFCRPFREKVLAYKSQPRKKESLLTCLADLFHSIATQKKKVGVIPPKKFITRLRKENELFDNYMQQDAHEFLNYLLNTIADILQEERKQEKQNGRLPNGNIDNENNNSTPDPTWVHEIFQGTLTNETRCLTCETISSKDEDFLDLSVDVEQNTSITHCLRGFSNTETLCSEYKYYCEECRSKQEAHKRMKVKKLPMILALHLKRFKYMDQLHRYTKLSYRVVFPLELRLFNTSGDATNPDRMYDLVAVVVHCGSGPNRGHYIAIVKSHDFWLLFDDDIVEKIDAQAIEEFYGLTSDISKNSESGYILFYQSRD
inactive: [1]; compound concentration: 50uM -0.336 | [1]; compound concentration: 200uM -0.364 | [2]; compound concentration: 50uM -0.67 | [2]; compound concentration: 200uM -0.285 | [3]; compound concentration: 50uM -0.414 | [3]; compound concentration: 200uM 0.0587 | [4]; compound concentration: 50uM 0.232 | [4]; compound concentration: 200uM 0.133 | [5]; compound concentration: 50uM -0.0656 | [5]; compound concentration: 200uM -0.128 | [6]; compound concentration: 0.78uM -0.261 | [6]; compound concentration: 1.56uM -0.455 | [6]; compound concentration: 3.13uM -0.802 | [6]; compound concentration: 6.25uM -0.549 | [6]; compound concentration: 12.5uM -0.298 | [6]; compound concentration: 25uM -0.852 | [6]; compound concentration: 50uM -0.524 | [6]; compound concentration: 100uM -0.285 | [6]; compound concentration: 200uM -0.69 | [7]; compound concentration: 0.78uM -0.131 | [7]; compound concentration: 1.56uM 0.0424 | [7]; compound concentration: 3.13uM 0.272 | [7]; compound concentration: 6.25uM 0.0447 | [7]; compound concentration: 12.5uM -0.0347 | [7]; compound concentration: 25uM -0.263 | [7]; compound concentration: 50uM -0.715 | [7]; compound concentration: 100uM -0.0609 | [7]; compound concentration: 200uM -0.175 | [8]; compound concentration: 0.78uM -0.247 | [8]; compound concentration: 1.56uM -0.665 | [8]; compound concentration: 3.13uM 0.0603 | [8]; compound concentration: 6.25uM 0.103 | [8]; compound concentration: 12.5uM -0.0251 | [8]; compound concentration: 25uM -0.184 | [8]; compound concentration: 50uM -0.474 | [8]; compound concentration: 100uM -0.242 | [8]; compound concentration: 200uM -0.748 | [9]; compound concentration: 50uM -0.0261 | [9]; compound concentration: 200uM -0.904 | [10]; compound concentration: 50uM -0.303 | [10]; compound concentration: 200uM -0.368 | [11]; compound concentration: 50uM -0.144 | [11]; compound concentration: 200uM -0.188 | [12]; compound concentration: 50uM -0.484 | [12]; compound concentration: 200uM -0.602 | [13]; compound concentration: 50uM -0.0519 | [13]; compound concentration: 200uM -0.89 | [14]; compound concentration: 50uM -0.0378 | [14]; compound concentration: 200uM -0.439 | [15]; compound concentration: 50uM -0.477 | [15]; compound concentration: 200uM -0.852 | [16]; compound concentration: 50uM -0.202 | [17]; compound concentration: 50uM 0.154 | [17]; compound concentration: 200uM -0.813 | [18]; compound concentration: 50uM -0.195 | [18]; compound concentration: 200uM -0.415 | [19]; compound concentration: 50uM 0.0837 | [19]; compound concentration: 200uM -0.475 | [20]; compound concentration: 50uM 0.0281 | [20]; compound concentration: 200uM -0.0926
active: [16]; compound concentration: 200uM -2.18
